GBA enhancer: GBA activity enhancers in patient fibroblasts, primary screen, cell-based; L444P Gaucher fibroblasts, 4-MU-glucoside fluorescence, 3 days; activation, % at 10 µM; 30,000 compounds, 0.44% hits; in the data active means activation above about 65%;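 further: 0% = vehicle wells and 100% = positive control wells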
Target sequence (P04062 whole entry L483P): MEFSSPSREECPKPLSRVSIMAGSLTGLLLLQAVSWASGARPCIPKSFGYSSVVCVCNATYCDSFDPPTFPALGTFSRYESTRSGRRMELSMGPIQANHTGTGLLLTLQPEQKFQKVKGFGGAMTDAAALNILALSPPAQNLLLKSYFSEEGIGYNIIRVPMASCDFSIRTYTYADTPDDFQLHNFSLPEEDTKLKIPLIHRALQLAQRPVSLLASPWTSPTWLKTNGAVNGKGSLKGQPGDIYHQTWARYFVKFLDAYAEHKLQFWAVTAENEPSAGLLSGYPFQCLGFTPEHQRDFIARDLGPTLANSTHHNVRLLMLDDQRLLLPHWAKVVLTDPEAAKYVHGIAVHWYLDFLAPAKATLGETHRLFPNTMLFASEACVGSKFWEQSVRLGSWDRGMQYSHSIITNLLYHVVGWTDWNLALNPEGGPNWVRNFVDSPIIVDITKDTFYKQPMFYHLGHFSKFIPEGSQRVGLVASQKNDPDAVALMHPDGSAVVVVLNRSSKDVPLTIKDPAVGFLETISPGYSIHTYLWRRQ
The depositor's hits bear a star. The full list was thinned out, with hits kept by preference.

SMILES | GBA enhancer
CCOCCCNC(=O)C(Cc1ccccc1)NC(=O)c1ccco1 (configuration not stated) | -22.5
Cc1ccc(N2CCn3c2nc2c3c(=O)n(CCc3ccccc3)c(=O)n2C)cc1 | -11.8
COc1ccccc1N1CCN(C(c2ccc(Cl)cc2)c2nnnn2C(C)(C)C)CC1 (configuration not stated) | -43.4
CC(=O)c1cccc(NC(=O)N2CCCC2C(=O)Nc2ccccc2C)c1 (configuration not stated) | -20.1
O=C(c1oc2ccccc2c1CSCc1ccccc1)N1CCN(c2ncccn2)CC1 | -4.4
CC1=C(C(=O)Nc2cccnc2)C(c2ccccn2)n2nnnc2N1 (configuration not stated) | 27.4
COC(=O)CSc1nnc(CNC(=O)Cc2ccccc2)n1C | -20.8
CCN1C(=O)N(CC)C2C1N(C(C)=O)C(=O)N2C(C)=O (configuration not stated) | -13.7
CC(=O)Nc1cccc(NC(=O)C2CCCN2C(=O)Nc2ccc(C)cc2)c1 (configuration not stated) | 80.4*
O=C(NCc1ccccc1)N1CCN(c2ccc(Cl)c(Cl)c2)CC1 | -28.9
CC(C)CCn1nnnc1C(c1ccccc1)N1CCC(C(N)=O)CC1 (configuration not stated) | 87.0*
CCOC(=O)c1c(C)n(C)c2cc(Br)c(C(=O)OC)cc12 | -11.4
CC(=O)C1=C(O)C(=O)N(Cc2ccccc2)C1c1ccco1 (configuration not stated) | 3.9
Cc1nc(SCC(=O)Nc2ccccc2)c2oc3ccccc3c2n1 | -59.5
COc1ccc(-n2cnnc2SCC(=O)c2ccc(S(=O)(=O)N3CCOCC3)cc2)cc1 | -19.2
CCOCCCn1c(=N)c(C(=O)NCCN2CCOCC2)cc2c(=O)n3cccc(C)c3nc21 | 75.0*
C=CCc1ccc(OCCCCCN2CCOCC2)c(OC)c1 | 7.7
O=C(NCCCN1CCCC1=O)c1ccc2c(=O)n(Cc3ccco3)c(=S)[nH]c2c1 | 115.3*
CC(C)CCSc1nc(N)c(C#N)cc1C#N | -42.9
COC(=O)NCCOC(=O)N(O)c1ccc(Br)cc1 | -47.6
C=CCN(C(=O)Cn1nnc2ccccc21)C(C(=O)NCCOC)c1ccc(OC)cc1OC (configuration not stated) | 93.0*
COc1cc(NC(=O)c2ccc3c(=O)n(Cc4ccco4)c(=S)[nH]c3c2)cc(OC)c1OC | 17.5
CCCCNC(=O)C1CCCN1C(=O)Nc1cccc(OC)c1 (configuration not stated) | 73.4*
CCCNS(=O)(=O)c1ccc(C(=O)NCC2CCCO2)cc1 (configuration not stated) | -29.6
Cc1c(Cl)cccc1N(CC(=O)O)S(C)(=O)=O | 87.6*
SMILES | GBA enhancer
FC(F)(F)c1cc(-c2ccco2)nc(NCc2ccco2)n1 | 5.6
COc1ccc(C(=O)NCC2OCCc3ccccc32)c(O)c1 (configuration not stated) | -4.7
CCOC(=O)c1csc(NC(=O)CSc2nnnn2CC)n1 | -27.3
CCc1ccccc1N(C(=O)c1cccs1)C1C=CS(=O)(=O)C1 (configuration not stated) | -19.5
COC(=O)c1ccc2c(=O)n(CCCN3CCCC3=O)c(=S)[nH]c2c1 | -7.4
O=C1OC(NC(=O)c2ccccc2)C(n2cc(CO)nn2)=C1Cl (configuration not stated) | -34.3
CC1=C(C(=O)Nc2cccnc2)C(c2ccncc2)n2nnnc2N1 (configuration not stated) | 69.9*
COCCNC(=O)C(C)OC(=O)c1nsc(Cl)c1Cl (configuration not stated) | -18.1
Clc1ccc(OCc2nnc(SCc3nnc(-c4ccccc4)o3)o2)c(Cl)c1 | 47.4
Cc1cc(C(=O)OCC(=O)N(C)C2CCS(=O)(=O)C2)c(C)n1-c1ccccc1 (configuration not stated) | 2.3
CC(C)(Oc1ccc(Cl)cc1)C(=O)OCC(=O)N1CCCC1 | 1.8
Cc1cc(S(=O)(=O)NCCCN2CCOCC2)ccc1F | -7.1
Cc1ccc(S(=O)(=O)NCC(=O)N(CC(=O)NCc2ccccc2)CC2CCCO2)cc1 (configuration not stated) | 4.7
O=C(NC(=O)c1cccc(OC(F)(F)C(F)F)c1)OC1CCS(=O)(=O)C1 (configuration not stated) | 43.5
CC(=O)N1CCc2cc(Br)cc(S(=O)(=O)NCCCN3CCC(C)CC3)c21 | 4.4
CCOCCCn1c(=N)c(C(=O)NCc2ccc3c(c2)OCO3)cc2c(=O)n3ccccc3nc21 | -15.1
CC(=O)n1c2ccccc2c2c1c1ccccc1n2C | 6.9
COc1ccc(S(=O)(=O)N(CC(=O)NCC2CCCO2)c2ccccc2)cc1OC (configuration not stated) | 74.6*
COCCNC(=O)C1CC(=O)N(C2CCCC2)C1 (configuration not stated) | -14.2
CN1CCN(S(=O)(=O)c2ccc(NC(=O)Nc3cccc(Cl)c3)cc2)CC1 | 1.9
COc1ccc(-c2cc(C(F)(F)F)nc(NCc3ccco3)n2)cc1OC | -36.3
Cc1ccc(C(=O)CSc2nnc(-c3ccco3)n2CC2CCCO2)cc1 (configuration not stated) | -7.1
COCc1cc(C)nc(NC2CCCCC2)c1C#N | 101.2*
Cn1c(/C(C#N)=C(\O)c2ccc(S(=O)(=O)N3CCCCC3)cc2)nc2ccccc21 | 70.9*
O=C(CCC1CCCCC1)N1CCN(Cc2ccc3c(c2)OCO3)CC1 | 19.7
SMILES | GBA enhancer
COC(=O)c1ccc(NC(=O)CN2CCN(S(=O)(=O)c3cc(Cl)ccc3OC)CC2)cc1 | -18.1
Cc1onc(-c2c(F)cccc2Cl)c1C(=O)OCC(=O)Nc1c(C)n(C)n(-c2ccccc2)c1=O | -2.2
CC1=C(C)C(=O)NC(Nc2nc(C)c3cc(C)cc(C)c3n2)N1 (configuration not stated) | -51.2
Cc1c(Cl)cccc1N(CC(=O)N1CCCCCC1)S(C)(=O)=O | -9.3
CC1CCC(C(=O)NC(C(=O)NCCCN2CCOCC2)C(C)C)CC1 (configuration not stated) | 68.4*
CC1=C(C(N)=O)C(c2cccs2)n2nc(-c3cccc(C)c3)nc2N1 (configuration not stated) | 90.9*
CC(Oc1ccc(Cl)cc1Cl)C(=O)NCCCN(C)C (configuration not stated) | -30.6
COc1ccc(Cc2nnc(NC(=O)c3ccco3)s2)cc1OC | 1.3
CC(C)OC(=O)c1nnn(-c2nonc2N)c1CN1CCCCCC1 | -30.7
COc1cccc(NC(=O)C2CCCN2C(=O)Nc2cccc(F)c2)c1 (configuration not stated) | -37.6
Cc1ccc(NC(=O)COC(=O)c2ccn(C)n2)cc1 | -41.6
O=C1C(=O)N(CCCn2ccnc2)C(c2cccnc2)/C1=C(/O)c1ccccc1 (configuration not stated) | 3.6
COc1ccc(CCNC(=O)CN2C(=O)c3ccccc3S2(=O)=O)cc1 | 6.3
CC(C)n1c(SCC(N)=O)nc2c1c(=O)[nH]c(=O)n2C | 11.7
ON1C2CCCCC2N(O)C1c1c(F)c(F)c(F)c(F)c1F (configuration not stated) | -9.8
O=C(Nc1ccccc1N1CCCC1)c1cc2ccccc2o1 | -30.1
N#CCc1ccc(NC(=O)Nc2cccc(Cl)c2)cc1 | 70.1*
O=C(O)CC(NC(=O)OCc1ccccc1)c1ccccc1 (configuration not stated) | -11.2
CCn1cc(C(=O)Nc2nncs2)c(=O)c2cc(F)c(N3CCN(C(=O)c4ccco4)CC3)cc21 | -9.6
O=C1OCCN1CCN(CN1C(=O)CCC1=O)CN1C(=O)CCC1=O | -15.3
CC(C)n1nnnc1SCC(=O)Nc1ccccc1N1CCOCC1 | -13.6
